Records with an inconclusive call do not appear. Activity calls are given as the source filed them. The calls were made as follows, unless noted: active = hit-call score of the fitted dose curve at least 0.9, where 1 is the maximum; inactive = score below 0.9.
Key:
[1] = biological target: Thyroid hormone receptor alpha (Rattus norvegicus) + Thyroid hormone receptor beta (Rattus norvegicus) (UniProt P18113+P63059); test: TOX21_TR_LUC_GH3_Antagonist_Followup: Tox21 GH3 Thyroid Hormone Receptor Antagonism Luciferase Follow-Up Assay (AID 2283942; active = hit-call score of the fitted dose curve at least 0.9, where 1 is the maximum)
Summary of the method: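 Luminescence read-out (ONE-Glo, 30 min at room temperature) in GH3 reporter cells challenged with 1.0 nM T3 final. Compounds ran at 92 uM to 5nM over 15 concentrations for 24 h; DMSO served as negative control and baseline.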

THRA (gene 7067) [2] = biological target: THRA (gene 7067) (UniProt P10827); test: TOX21_TRA_COA_Antagonist_Followup_ratio: Tox21 Thyroid Hormone Receptor alpha Antagonism through Coactivator Recruitment Follow-Up Assay, Ratio (AID 2283953; active = hit-call score of the fitted dose curve at least 0.9, where 1 is the maximum)
Sequence of THRA (gene 7067) (P10827 whole entry, looked up, the tested form may be a part): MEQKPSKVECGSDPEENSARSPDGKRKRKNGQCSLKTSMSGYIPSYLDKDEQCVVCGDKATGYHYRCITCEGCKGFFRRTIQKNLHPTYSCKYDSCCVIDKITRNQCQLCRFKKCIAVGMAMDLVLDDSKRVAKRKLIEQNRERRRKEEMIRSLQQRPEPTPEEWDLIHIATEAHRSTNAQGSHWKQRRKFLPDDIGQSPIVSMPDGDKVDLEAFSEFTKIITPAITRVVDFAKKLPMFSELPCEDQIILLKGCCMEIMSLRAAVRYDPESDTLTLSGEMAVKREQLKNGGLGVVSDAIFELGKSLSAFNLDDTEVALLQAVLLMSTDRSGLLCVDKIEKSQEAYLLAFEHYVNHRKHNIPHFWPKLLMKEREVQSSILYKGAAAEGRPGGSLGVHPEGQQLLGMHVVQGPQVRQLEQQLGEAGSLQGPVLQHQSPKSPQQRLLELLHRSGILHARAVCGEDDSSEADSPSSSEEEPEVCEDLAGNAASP
Summary of the method: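 GST-TRα LBD 2.5 nM, BSA 0.10%, + cpd; then FITC-SRC-2 peptide 200 nM + Tb-anti-GST Ab 2 nM. TR-FRET ratio 520/495 nm. Norm: DMSO = 0%, T3 = 100%.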

THRB (gene 7068) [3] = biological target: THRB (gene 7068) (UniProt P10828); test: TOX21_TRB_BLA_Antagonist_Followup_ratio: Tox21 Thyroid Hormone Receptor beta Antagonism Beta-lactamase (BLA) Follow-Up Assay, Ratio (AID 2283958; active = hit-call score of the fitted dose curve at least 0.9, where 1 is the maximum)
Sequence of THRB (gene 7068) (P10828 whole entry, looked up, the tested form may be a part): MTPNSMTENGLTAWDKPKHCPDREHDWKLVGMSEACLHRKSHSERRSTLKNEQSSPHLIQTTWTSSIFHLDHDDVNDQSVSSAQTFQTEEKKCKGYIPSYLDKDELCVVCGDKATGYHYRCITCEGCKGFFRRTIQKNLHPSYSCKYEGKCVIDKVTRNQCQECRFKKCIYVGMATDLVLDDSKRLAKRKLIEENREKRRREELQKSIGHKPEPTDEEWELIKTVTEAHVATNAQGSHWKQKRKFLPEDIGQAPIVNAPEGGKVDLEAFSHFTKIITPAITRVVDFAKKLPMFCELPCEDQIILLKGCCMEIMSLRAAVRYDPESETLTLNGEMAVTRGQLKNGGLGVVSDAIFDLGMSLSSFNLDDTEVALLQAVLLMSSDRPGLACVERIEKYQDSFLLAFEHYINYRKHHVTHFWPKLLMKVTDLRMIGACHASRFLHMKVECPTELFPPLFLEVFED
Summary of the method: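 Beta-lactamase reporter ratio (460/530 nm, CCF4-AM substrate, 2 h room temperature) was read in TRb-bla HEK293T cells after 18 h compound treatment (11 concentrations, triplicate) at 37C in 2% charcoal-stripped FBS medium. Loss of signal fitted against DMSO.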

[4] = TOX21_TRB_BLA_Antagonist_Followup_viability: Viability Assessment in the Tox21 Thyroid Hormone Receptor beta Antagonism Beta-lactamase (BLA) Follow-Up Assay (AID 2283961; active = hit-call score of the fitted dose curve at least 0.9, where 1 is the maximum)
Summary of the method: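 HEK293T cells with GAL4-human TRβ LBD and UAS-bla reporter, 3,000 cells/well in 2% charcoal-stripped FBS medium; 11-point concentrations in triplicate, 18 h at 37C. Viability from ATP by CellTiter-Glo luminescence, 30 min RT, same plates.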

THRB (gene 7068) [5] = biological target: THRB (gene 7068) (UniProt P10828); test: TOX21_TRB_COA_Antagonist_Followup_ratio: Tox21 Thyroid Hormone Receptor beta Antagonism through Coactivator Recruitment Follow-Up Assay, Ratio (AID 2283967; active = hit-call score of the fitted dose curve at least 0.9, where 1 is the maximum)
Summary of the method: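 GST-TRb LBD 5.0 nM + 0.10% BSA, compound added; fluorescein-SRC-2 peptide 200 nM, Tb-anti-GST Ab 2 nM. TR-FRET, ex 340 / em 520:495 ratio. Norm: DMSO 0%, T3 100%.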

[6] = biological target: Retinoic acid receptor RXR-alpha (Homo sapiens) (UniProt P19793); test: TOX21_TR_RXR_BLA_Antagonist_Followup_ratio: Tox21 Thyroid Hormone Receptor beta Retinoid X Receptor alpha (RXRa) Antagonism Beta-lactamase (BLA) Follow-Up Assay, Ratio (AID 2283972; active = hit-call score of the fitted dose curve at least 0.9, where 1 is the maximum)
Sequence of Retinoic acid receptor RXR-alpha (Homo sapiens) (P19793 whole entry, looked up): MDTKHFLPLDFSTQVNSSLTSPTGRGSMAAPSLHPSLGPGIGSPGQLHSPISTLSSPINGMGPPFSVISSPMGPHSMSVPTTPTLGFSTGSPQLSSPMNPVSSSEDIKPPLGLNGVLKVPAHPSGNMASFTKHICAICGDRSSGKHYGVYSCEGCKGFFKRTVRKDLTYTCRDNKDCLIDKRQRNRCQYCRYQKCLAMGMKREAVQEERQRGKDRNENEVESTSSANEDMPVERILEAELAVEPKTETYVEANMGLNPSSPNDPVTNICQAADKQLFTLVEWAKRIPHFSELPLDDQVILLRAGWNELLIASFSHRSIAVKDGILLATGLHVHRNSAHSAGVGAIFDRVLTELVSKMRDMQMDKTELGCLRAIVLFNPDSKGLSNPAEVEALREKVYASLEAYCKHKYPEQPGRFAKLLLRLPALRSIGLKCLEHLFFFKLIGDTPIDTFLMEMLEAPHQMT
Summary of the method: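 RXRa-UAS-bla HEK293T cells, 2,500/well in phenol red-free DMEM with 2% charcoal-stripped FBS, 5 h attachment, then compounds (11 concentrations, triplicate) for 16 h at 37C; FRET-B/GCCF4-AM substrate 2 h RT; 460:530 nm ratio, loss of signal vs DMSO.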

[7] = TOX21_TR_RXR_BLA_Antagonist_Followup_viability: Viability Assessment in the Tox21 Thyroid Hormone Receptor beta Retinoid X Receptor alpha (RXRa) Antagonism Beta-lactamase (BLA) Follow-Up Assay (AID 2283979; active = hit-call score of the fitted dose curve at least 0.9, where 1 is the maximum)
Summary of the method: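 RXRa-bla HEK293T cells (2,500/well, phenol red-free DMEM, 2% charcoal-stripped FBS) were attached 5 h, then exposed to compounds at 11 concentrations in triplicate for 16 h at 37C. Viability measured by CellTiter-Glo ATP luminescence, bidirectional fitting versus DMSO.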

THRA (gene 7067) [8] = biological target: THRA (gene 7067) (UniProt P10827); test: TOX21_TRA_COA_Agonist_Followup_ratio: Tox21 Thyroid Hormone Receptor alpha Agonism through Coactivator Recruitment Follow-Up Assay, Ratio (AID 2283948)
Summary of the method: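 Cell-free TR-FRET: GST-tagged TRα LBD (2.5 nM) with 0.10% BSA and compound, then fluorescein-SRC-2 peptide (200 nM) and Tb-anti-GST antibody (2 nM). Readout 520:495 nm ratio (ex 340 nm), normalized to DMSO (0%) and T3 (100%).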

[9] = TOX21_TRB_BLA_Agonist_Followup_viability: Viability Assessment in the Tox21 Thyroid Hormone Receptor beta Agonism Beta-lactamase (BLA) Follow-Up Assay (AID 2283956; active = hit-call score of the fitted dose curve at least 0.9, where 1 is the maximum)
Summary of the method: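 Viability was read as CellTiter-Glo luminescence in the same wells as the TRb-bla agonist read-out. HEK293T GAL4-TRb LBD cells were treated for 18 h (37C, 5% CO2) at 11 concentrations in triplicate. Fits were bidirectional versus DMSO baseline.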

THRB (gene 7068) [10] = biological target: THRB (gene 7068) (UniProt P10828); test: TOX21_TRB_COA_Agonist_Followup_ratio: Tox21 Thyroid Hormone Receptor beta Agonism through Coactivator Recruitment Follow-Up Assay, Ratio (AID 2283963)
Summary of the method: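 Agonism is measured as coactivator recruitment in a purified-protein TR-FRET format, using GST-TRβ LBD at 5.0 nM, fluorescein-SRC-2 peptide at 200 nM and Tb-labeled anti-GST antibody at 2 nM. Values are 520:495 nm ratios relative to DMSO (0%) and T3 (100%).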

[11] = biological target: Retinoic acid receptor RXR-alpha (Homo sapiens) (UniProt P19793); test: TOX21_TR_RXR_BLA_Agonist_Followup_ratio: Tox21 Thyroid Hormone Receptor beta Retinoid X Receptor alpha (RXRa) Agonism Beta-lactamase (BLA) Follow-Up Assay, Ratio (AID 2283968; active = hit-call score of the fitted dose curve at least 0.9, where 1 is the maximum)
Summary of the method: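 Agonist mode: compounds given to RXRa-bla HEK293T cells at 11 concentrations, triplicate, 16 h at 37C/5% CO2. Readout is the 460:530 nm blue/green ratio after 2 h substrate loading at room temperature; DMSO baseline, 9-cis retinoic acid control.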

[12] = TOX21_TR_RXR_BLA_Agonist_Followup_viability: Viability Assessment in the Tox21 Thyroid Hormone Receptor beta Retinoid X Receptor alpha (RXRa) Agonism Beta-lactamase (BLA) Follow-Up Assay (AID 2283970; active = hit-call score of the fitted dose curve at least 0.9, where 1 is the maximum)
Summary of the method: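 CellTiter-Glo ATP luciferase read-out of cell viability, multiplexed with the beta-lactamase reporter run. RXRa-bla HEK293T cells in charcoal-stripped serum medium were exposed 16 h at 37C; data fitted both directions relative to DMSO.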

[13] = CCTE_Harrill_HTTr_Viability_DMEM_6hr: (Pilot) CCTE's 6-hour Cell Viability Assessment for the High-Throughput Transcriptomics (HTTr) Platform, in MCF-7 cells cultured in DMEM + 10% fetal bovine serum, Harrill Lab (AID 2283973)
Summary of the method: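 Propidium iodide uptake imaged by high-content analysis after six hours of chemical treatment in an eight-concentration series. Cells: MCF-7 grown in DMEM with 10% fetal bovine serum; DMSO as baseline.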

[14] = CCTE_Harrill_HTTr_Viability_DMEM_12hr: (Pilot) CCTE's 12-hour Cell Viability Assessment for the High-Throughput Transcriptomics (HTTr) Platform, in MCF-7 cells cultured in DMEM + 10% fetal bovine serum, Harrill Lab (AID 2283974)
Summary of the method: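 Propidium iodide dye exclusion imaged by high-content microscopy after 12 h chemical exposure (eight concentrations) of MCF-7 cells grown in DMEM plus 10% FBS; values fitted in both directions relative to DMSO.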

[15] = CCTE_Harrill_HTTr_Viability_DMEM_24hr: (Pilot) CCTE's 24-hour Cell Viability Assessment for the High-Throughput Transcriptomics (HTTr) Platform, in MCF-7 cells cultured in DMEM + 10% fetal bovine serum, Harrill Lab (AID 2283975)
Summary of the method: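 Pilot study: propidium iodide dye exclusion, imaged by high content microscopy, after 24 h compound exposure (eight concentrations) in MCF-7 cultured in DMEM + 10% fetal bovine serum; DMSO served as negative control and baseline.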

[16] = CCTE_Harrill_HTTr_Viability_PRF_DMEM_6hr: (Pilot) CCTE's 6-hour Cell Viability Assessment for the High-Throughput Transcriptomics (HTTr) Platform, in MCF-7 cells cultured phenol red-free DMEM + 10% charcoal-stripped fetal bovine serum, Harrill Lab (AID 2283976)
Summary of the method: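 Membrane integrity by high-content imaging of propidium iodide uptake, six hours after dosing with eight concentrations. Cells: MCF-7 grown in phenol red-free DMEM plus 10% charcoal-stripped serum; DMSO serves as baseline for bidirectional fits.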

[17] = CCTE_Harrill_HTTr_Viability_PRF_DMEM_12hr: (Pilot) CCTE's 12-hour Cell Viability Assessment for the High-Throughput Transcriptomics (HTTr) Platform, in MCF-7 cells cultured in phenol red-free DMEM + 10% charcoal-stripped fetal bovine serum, Harrill Lab (AID 2283977)
Summary of the method: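 Membrane integrity was scored via propidium iodide dye exclusion imaging, fitted in both directions relative to DMSO. Compounds ran as eight-point dilutions for 12 hours on MCF-7 grown in phenol red-free DMEM plus 10% charcoal-stripped serum.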

[18] = CCTE_Harrill_HTTr_Viability_PRF_DMEM_24hr: (Pilot) CCTE's 24-hour Cell Viability Assessment for the High-Throughput Transcriptomics (HTTr) Platform, in MCF-7 cells cultured in phenol red-free DMEM + 10% charcoal-stripped fetal bovine serum, Harrill Lab (AID 2283980)
Summary of the method: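 Propidium iodide exclusion imaged at 24 h after dosing scores viability; cells were MCF-7 grown in phenol red-free DMEM plus 10% charcoal-stripped serum, tested in eight concentrations, fitted in both directions against DMSO.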

[19] = CCTE_Harrill_HTTr_Apoptosis_DMEM_6hr: (Pilot) CCTE's 6-hour Apoptosis Assessment for the High-Throughput Transcriptomics (HTTr) Platform, in MCF-7 cells cultured in DMEM + 10% fetal bovine serum, Harrill Lab (AID 2283981)
Summary of the method: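 MCF-7 cells grown in DMEM + 10% FBS were exposed for 6 hours to an eight-point dilution series. CellEvent Caspase 3/7 Green signal was imaged; activity fitted bidirectionally against DMSO.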

Measured: AC50

CO/C=C(/C(=O)OC)c1ccccc1COc1cccc(C(F)(F)F)n1
inactive: THRA (gene 7067) [2] | THRB (gene 7068) [3] | [4] | THRB (gene 7068) [5] | [6] | [7]
active: [1] 2.06 µM

C[C@]12CCC(=O)C=C1CC[C@@H]1[C@@H]2CC[C@@]2(C)[C@H]1CC[C@]2(C)O
inactive: [1] | THRA (gene 7067) [2] | THRB (gene 7068) [3] | THRB (gene 7068) [5] | [7]

Cc1cc(O)ccc1Cl
inactive: THRA (gene 7067) [8] | [9] | THRB (gene 7068) [10] | [11] | [12]

CC(C)(c1ccccc1)c1ccc(O)cc1
inactive: [13] | [14] | [15] | [16] | [17] | [18] | [19]

CCC(C)(c1ccc(O)cc1)c1ccc(O)cc1
inactive: [13] | [14] | [15] | [16] | [17] | [18] | [19]
